Source: PubChem BioAssay AID1347416 (National Center for Advancing Translational Sciences (NCATS), 2020)
The campaign covered roughly 4,100 compounds. About 1,600 (39%) were called active. Roughly 25% stayed inconclusive and do not appear here. Calls come from the whole dose curve; as a rule, active = well fitted inhibition curve with a large enough effect; inconclusive = small, poorly fitted or top-dose-only effect; inactive = no such curve, though single readings can be large or run the other way. The list shows a part of the results.

Test: qHTS Validation assay for Inhibitors of Plasmodium falciparum Dd2 growth in vitro; note: nearly all actives have a fitted effect of over 70% in size
Settings: P. falciparum Dd2 in RBCs, SYBR Green growth, 72 h; series mostly up to 28.7 µM
Summary of the method: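 P. falciparum Dd2-infected red blood cells (2.5% hematocrit, 0.3% parasitemia) grown 72 h at 37 °C under 5% O2 with compounds in a titration, 29 uM to 0.5 nM final. Growth read as SYBR Green-1 fluorescence after ~16 h lysis; artesunate 300 nM as positive control.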
Potency is the fitted concentration of half-maximal effect.

Potency, inactive:
Cc1ccc2nc(-c3ccc(Cl)c(NC(=O)c4cccnc4)c3)oc2c1, COCCNC(=O)c1nc(-c2ccc([S+](C)(=O)[O-])cc2)c2ccccn12, CCOC(=O)c1c(C)[nH]c(C)c1S(=O)(=O)N1CCCC(C(=O)N2CCN(c3cc(C)ccc3C)CC2)C1 (stereo not drawn), O=C(c1ccccc1-c1ccccc1)N1CCC(c2ncc[nH]2)CC1, CO[C@H]1C(=O)N(C2CCN(S(=O)(=O)c3cccnc3)CC2)[C@H]1c1ccncc1, CN(C)c1cccc(-c2nccc3c(=O)cc(-c4cn[nH]c4)oc23)c1, CCCCOc1cccc(C(=O)N(Cc2ccc(Br)o2)C2CCS(=O)(=O)C2)c1 (stereo not drawn), COc1cccc(CNC(=O)CN2C(=O)NC3(CCC(C(C)(C)C)CC3)C2=O)c1 (stereo not drawn), Cc1noc(-c2ccn3c(CNC(=O)c4ccncc4)nnc3c2)n1, c1csc(-c2cn3ccc4ccccc4c3n2)c1, COc1ccc(NC(=O)N2CCCC(Cn3cnc4cccnc43)C2)cc1Cl (stereo not drawn), Cc1nn2c(c1-c1ccccc1Oc1ccccc1)N(C(=O)Cc1cccc(F)c1)CCC2, COc1cccc(NC(=O)N[C@H]2[C@H](O)[C@@H](Oc3ccccc3)[C@@H]3OC[C@H]2O3)c1, COC(=O)c1ccc2c(=O)n(CCCCCC(=O)NCCc3ccccc3)c(=O)[nH]c2c1, COC[C@@H]1CN(C(=O)c2cccc(OC(F)(F)F)c2)C[C@H]1C(N)=O, CC(C)(C)c1ccc(C(=O)N2CCN(Cc3cc(=O)n4nc(-c5ccccc5F)sc4n3)CC2)cc1, CC(=O)Nc1cccc(C(=O)NC2CCCN(c3cc(-c4ccc(Cl)cc4)[nH]n3)C2)c1 (stereo not drawn), c1ccc(-c2noc(-c3cncnc3NC3CCCCCC3)n2)cc1, COc1cc(Cl)ccc1C(=O)N1CC[C@@](C)(O)[C@@H](O)C1, O=C(CSc1ncn[nH]1)Nc1ccnc2ccccc12, O=C(Nc1ccc(-c2nnc3n2CCCC3)cc1)c1ccccc1F, CCOC(=O)C1CCN(C(=O)Cn2cnc3sc(C)c(S(=O)(=O)N4CCOCC4)c3c2=O)CC1, Cc1cccc(C(=O)NC2CCN(c3cnn(C)c(=O)c3)CC2)c1, O=C1CCCCN1Cc1nc(C2CCOC2)no1 (stereo not drawn), O=C(c1ccccc1F)N1CCCCCC1c1nnc(-c2ccccc2)o1 (stereo not drawn), Cc1ccc(-n2nc3c(c2NC(=O)C(C)C)CS(=O)(=O)C3)c(C)c1, Cn1c(CN2CCCCC2)nnc1C1CCCN(C(=O)c2cocn2)C1 (stereo not drawn), Cc1cn2nc(C(=O)NCc3ccccc3Cl)cc2c(=O)[nH]1

Potency, active:
Oc1ccc(-c2n[nH]c(=S)n2-c2ccc3c(c2)OCCO3)c(O)c1 2.66 µM, O=c1oc2c(CN3CCOCC3)c(O)ccc2cc1-c1ccccc1 9.44 µM, Cc1ccc(C)c(N2CCN(CCCNC(=O)c3cnn(-c4cccc(Cl)c4)c3C3CCN(C(=O)OC(C)(C)C)CC3)CC2)c1 8.41 µM, O=C1CC(c2ccccc2)N(Cc2ccncc2)CCCN(S(=O)(=O)c2cccs2)CCN1 (stereo not drawn) 6.68 µM, CCOc1ccc(CN2C(=O)c3ccccc3Sc3ccc(C(=O)N4CCN(C)CC4)cc32)cc1 0.299 µM, O=C1CC(c2ccccc2)N(Cc2ccncc2)CCCN(S(=O)(=O)c2cccc(F)c2)CCN1 (stereo not drawn) 4.73 µM, Cc1nn2c(c1-c1ccccc1Oc1ccccc1)N(Cc1cccc(O)c1)CCC2 10.9 µM, COc1ccc(CCNc2nc3cc(OC)c(OC)cc3c3nc(-c4ccccc4)nn23)cc1OC 2.37 µM, COc1ccc(NC(=O)c2c(C)oc3ccc(O)c(CN4CCCCCC4)c23)cc1Cl 1.88 µM, Cc1[nH]n(-c2ccccc2)c(=O)c1/C=N/Nc1nncc(-c2ccccc2)n1 4.22 µM, COc1cccc(CN2CCc3c(cc(C(=O)NCc4ccccn4)n3C)C2)c1 15 µM, OC(CNCc1cccc(Br)c1)c1ccccc1 (stereo not drawn) 5.96 µM, CC1=C[C@@H](CNC(=O)COc2ccccc2)[C@H](C(C)C)C[C@H]1Cc1nnc(-c2cncn2C)o1 13.3 µM, CC(Sc1nc2ccccc2c(=O)n1C)C(=O)N(C)C1CCCCC1 (stereo not drawn) 5.31 µM, CCOC(=O)C1CCN(Cc2cc(Cl)c3ccccc3c2O)CC1 1.88 µM, c1ccc(-[n+]2nc(Nc3cccc4ccccc34)sc2-c2c3ccccc3cc3ccccc23)cc1 5.96 µM, Cc1ccc(-c2nnc(Nc3ccc(O)cc3)c3ccccc23)cc1S(=O)(=O)N1CCN(C)CC1 6.68 µM, CCOC(=O)c1sc2nc3c(SCCC#N)cc(C(=O)c4cc(F)ccc4O)cn3c(=O)c2c1C 1.68 µM, COc1ccc2[nH]c(C)c(CCN(Cc3cccs3)C(=S)Nc3ccccc3)c2c1 2.66 µM, COc1ccc2nc(N3CCN(C(=O)c4ccc([N+](=O)[O-])o4)CC3)sc2c1 4.73 µM, c1ccc(CCNc2nc(-c3ccccn3)cs2)cc1 7.5 µM, COc1ccccc1CN1CCOCC2(C1)CN([S+](=O)([O-])c1ccccc1)C2 12.2 µM, Oc1ccc(Cl)cc1CNCc1ccc(C(F)(F)F)cc1 4.22 µM, CCN(Cc1ccccc1)Cc1c(O)ccc2oc(C)c(C(=O)Nc3ccccc3C)c12 4.73 µM, O=C1NC(=NC2CCCC2)C2(CCN(Cc3ccc(F)cc3)C2)N1c1cc(F)cc(F)c1 (stereo not drawn) 10.6 µM, COc1cc(NC(=O)Cn2c(=O)n(CC3CCC(C(=O)NCCc4ccccc4)CC3)c(=O)c3ccccc32)cc(OC)c1 (stereo not drawn) 5.96 µM, COc1ccc(S(=O)(=O)Nc2ccc(C)n(CC(=O)Nc3ccccc3)c2=O)cc1 2.66 µM, Oc1c(C(Nc2nccs2)c2ccc(C(F)(F)F)cc2)ccc2cccnc12 (stereo not drawn) 5.31 µM, CCc1cc(C(=O)OC)c(NC(=O)CN2CCN(C(=O)c3ccco3)CC2)s1 5.96 µM, Cc1ccc2c(c1)c1c3n2CCCN(Cc2ccccc2)C3CCC1 (stereo not drawn) 4.22 µM
